Experimental data: PubChem BioAssay
A number with no mark means an inactive call. For part of these data: Results with a measured potency or affinity are listed apart. The source made the active and inactive calls. Unless noted, the rule behind the calls is not given here.

Tests used:
[1] = antimalarial activity against Dd2 strain (AID 2302;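 active = growth inhibition above 50% at the single 2 µM test dose, taken to imply half-maximal potency below 2 µM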;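 note: 0% = DMSO untreated growth and 100% = chloroquine plus artemisinin killed control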); conditions: P. falciparum Dd2 in RBCs, LDH growth readout, 72 h; at 2 µM; stronger effect = higher value
[2] = human hepatoma cell viability loss – ATP luminescence, cytotoxicity control for P. falciparum antimalarial project, primary screen (AID 2303;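 active = inhibition above 50%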;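 note: 0% = DMSO wells and 100% = digitonin-killed cells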); conditions: HepG2 viability, 24-48 h, at 10 µM, stronger effect = higher value
[3] = molecular target: L-lactate dehydrogenase (Plasmodium falciparum (isolate CDC / Honduras)) (UniProt Q27743); test: PfLDH activity inhibition – cell lysate, 3D7 strain, counter-screen for P. falciparum growth inhibition project (AID 2304);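 note: 0% = vehicle and 100% = reference inhibitor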; conditions: P. falciparum 3D7 crude extract, LDH APAD/NBT absorbance; at 2 µM; stronger effect = higher value
[4] = inhibition of 3D7 malaria parasite growth – strain 3D7 (AID 2306);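 note: 0% = DMSO wells and 100% = chloroquine plus artemisinin control wells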; conditions: P. falciparum 3D7 erythrocytic growth, LDH absorbance, 72 h; at 2 µM; stronger effect = higher value
[5] = molecular target: Calcium-dependent protein kinase 1 (Plasmodium falciparum (isolate 3D7)) (UniProt P62344); test: PfCDPK1 kinase inhibitors, biochemical, TCAMS library (AID 1159585; cut-off not given, nearly all actives have IC50 up to about 0.98 µM;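 note: inhibitors leave more ATP so luminescence rises with inhibition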); conditions: recombinant PfCDPK1, Kinase-Glo ATP depletion luminescence
[6] = molecular target: Plasmodium falciparum protein kinase 6 (PK6, PF3D7_1337100) (UniProt Q8IDW1); test: PfPK6 kinase inhibitors, biochemical, TCAMS library (AID 1159586); conditions: recombinant PfPK6, Kinase-Glo ATP depletion luminescence
[7] = molecular target: Protein kinase 7 (PK7), Plasmodium falciparum 3D7 (PF3D7_0213400) (UniProt Q7YTF7); test: inhibition of Plasmodium PK7 catalytic activity – biochemical, TCAMS antimalarial set, Kinase-Glo luminescence (AID 1159587); conditions: recombinant PfPK7, Kinase-Glo ATP depletion luminescence
[8] = molecular target: Calcium-dependent protein kinase 4 (Plasmodium falciparum (isolate 3D7)) (UniProt Q8IBS5); test: PfCDPK4 kinase inhibitors, biochemical, TCAMS library (AID 1159588; cut-off not given, nearly all actives have IC50 up to about 0.91 µM); conditions: recombinant PfCDPK4, Kinase-Glo ATP depletion luminescence
Calcium-dependent protein kinase 4 (Plasmodium falciparum (isolate 3D7)), sequence (Q8IBS5 whole entry, looked up): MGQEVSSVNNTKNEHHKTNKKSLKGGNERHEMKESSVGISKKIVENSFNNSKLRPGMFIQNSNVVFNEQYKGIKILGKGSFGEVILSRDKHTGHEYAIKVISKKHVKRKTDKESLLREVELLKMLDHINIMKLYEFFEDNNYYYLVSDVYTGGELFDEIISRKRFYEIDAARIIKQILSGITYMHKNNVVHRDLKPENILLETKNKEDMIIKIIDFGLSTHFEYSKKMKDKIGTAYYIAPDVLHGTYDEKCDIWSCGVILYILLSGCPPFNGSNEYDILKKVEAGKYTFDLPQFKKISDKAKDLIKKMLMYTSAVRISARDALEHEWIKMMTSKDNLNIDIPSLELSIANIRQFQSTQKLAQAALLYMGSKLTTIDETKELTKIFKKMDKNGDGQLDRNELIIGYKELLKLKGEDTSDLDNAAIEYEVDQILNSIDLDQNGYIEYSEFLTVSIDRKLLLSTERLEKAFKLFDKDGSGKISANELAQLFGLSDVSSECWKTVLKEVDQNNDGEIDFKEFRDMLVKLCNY

Calcium-dependent protein kinase 1 (Plasmodium falciparum (isolate 3D7)), sequence (P62344 whole entry, looked up): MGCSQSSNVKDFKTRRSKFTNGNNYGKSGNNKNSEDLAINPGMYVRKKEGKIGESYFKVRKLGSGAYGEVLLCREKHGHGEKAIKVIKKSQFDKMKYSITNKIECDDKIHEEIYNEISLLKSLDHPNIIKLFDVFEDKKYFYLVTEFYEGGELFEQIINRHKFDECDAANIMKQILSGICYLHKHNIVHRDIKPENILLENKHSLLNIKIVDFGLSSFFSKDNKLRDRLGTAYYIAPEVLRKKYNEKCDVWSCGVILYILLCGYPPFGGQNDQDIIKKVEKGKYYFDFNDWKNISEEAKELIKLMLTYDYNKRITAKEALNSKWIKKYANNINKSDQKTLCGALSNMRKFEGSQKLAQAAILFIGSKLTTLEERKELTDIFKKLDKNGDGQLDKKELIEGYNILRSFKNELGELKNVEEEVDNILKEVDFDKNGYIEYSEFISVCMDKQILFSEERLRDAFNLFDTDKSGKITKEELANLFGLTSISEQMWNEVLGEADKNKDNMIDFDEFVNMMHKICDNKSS
L-lactate dehydrogenase (Plasmodium falciparum (isolate CDC / Honduras)), sequence (Q27743 whole entry, looked up): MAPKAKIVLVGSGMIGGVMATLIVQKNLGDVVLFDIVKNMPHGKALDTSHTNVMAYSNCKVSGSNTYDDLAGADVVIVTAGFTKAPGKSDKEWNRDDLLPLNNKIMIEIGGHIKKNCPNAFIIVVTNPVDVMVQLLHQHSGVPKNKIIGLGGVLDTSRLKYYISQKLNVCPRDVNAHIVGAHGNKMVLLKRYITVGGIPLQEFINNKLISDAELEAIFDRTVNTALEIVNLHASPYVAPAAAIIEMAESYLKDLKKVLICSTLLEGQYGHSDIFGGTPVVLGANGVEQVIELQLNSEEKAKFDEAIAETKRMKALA
Protein kinase 7 (PK7), Plasmodium falciparum 3D7 (PF3D7_0213400), sequence (Q7YTF7 1-343): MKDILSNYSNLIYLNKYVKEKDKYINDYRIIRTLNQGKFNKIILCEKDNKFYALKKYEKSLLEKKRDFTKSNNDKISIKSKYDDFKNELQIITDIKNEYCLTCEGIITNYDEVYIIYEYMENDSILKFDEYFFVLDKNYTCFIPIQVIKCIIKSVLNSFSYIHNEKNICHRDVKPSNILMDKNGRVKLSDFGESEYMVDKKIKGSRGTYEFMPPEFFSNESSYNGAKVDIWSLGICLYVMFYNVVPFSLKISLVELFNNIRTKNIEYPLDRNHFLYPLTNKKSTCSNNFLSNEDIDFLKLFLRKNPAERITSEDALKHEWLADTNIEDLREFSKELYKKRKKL
Plasmodium falciparum protein kinase 6 (PK6, PF3D7_1337100), sequence (Q8IDW1 1-305): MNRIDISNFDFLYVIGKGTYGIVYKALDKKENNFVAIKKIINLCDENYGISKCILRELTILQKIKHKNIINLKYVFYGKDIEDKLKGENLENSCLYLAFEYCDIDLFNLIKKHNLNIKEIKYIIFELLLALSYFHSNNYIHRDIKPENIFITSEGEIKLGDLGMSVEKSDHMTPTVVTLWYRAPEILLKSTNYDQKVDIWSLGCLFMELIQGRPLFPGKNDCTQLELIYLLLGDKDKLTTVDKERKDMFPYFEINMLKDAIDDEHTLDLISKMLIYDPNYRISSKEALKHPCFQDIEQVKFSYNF

Structure (SMILES)	growth inhibition [1]	inhibition [2]	inhibition [3] [%]	growth inhibition [4]	outcome [5]	outcome [6]	outcome [7]	outcome [8]
Cc1cc(F)ccc1[C@H]1C[C@H](N2CCOCC2)CCN1C(=O)N(C)[C@@H](C)c1cc(C(F)(F)F)cc(C(F)(F)F)c1	99% (active)	4%	3	100% (active)	inactive	inactive	inactive	inactive
O=C(Nc1ccccc1)NC1CCN(CCC2(c3ccc(Cl)c(Cl)c3)COCN(C(=O)c3ccccc3)C2)C1 (configuration not stated)	81% (active)	23%	3	92% (active)	inactive	inactive	inactive	inactive
COc1ccc(N2CCN(CCCCNCc3ccc(NC(=O)c4cc(Cl)cc(Cl)c4)cc3)CC2)c(OC)c1	99% (active)	39%	0	100% (active)	inactive	inactive	inactive	inactive
Nc1ncc(-c2ccc(Cl)c(Cl)c2)c(N)n1	-2%	65% (active)	-2	94% (active)	inactive	inactive	inactive	inactive
O=C(N[C@H]1CCN(CCc2ccc(O[C@H]3CCNC3)c(Cl)c2)C1)c1ccc(Cl)c(Cl)c1	-1%	26%	2	101% (active)	inactive	inactive	inactive	inactive
Cc1cc(=O)c(-c2ccc(Oc3ccc(C(F)(F)F)cc3)cc2)c(C)n1O	78% (active)	18%	0	94% (active)	inactive	inactive	inactive	inactive
COc1ccc(CCNCCCCCCNCCc2ccc(Cl)c(Cl)c2)cc1OC	10%	59% (active)	-1	101% (active)	inactive	inactive	inactive	inactive
Cc1ccccc1C1CCN(c2ccc(C(=O)NC3CC3)cn2)CC1	95% (active)	17%	-2	95% (active)	inactive	inactive	inactive	inactive
CC1(C)N=C(N)N=C(N)N1c1ccc(Oc2ccc(Cl)cc2)c(Cl)c1	20%	13%	-2	97% (active)	inactive	inactive	inactive	inactive
Cc1c2c(nn1-c1ccccc1)C(c1ccccc1)N(c1ccccc1)C2=O (configuration not stated)	96% (active)	42%	1	92% (active)	inactive	inactive	inactive	inactive
Cn1cccc1CCNCc1ccc(-c2cccc(-c3nc4ccccc4[nH]3)c2)cc1	66% (active)	1%	3	88% (active)	inactive	inactive	inactive	inactive
Cc1cc(C)c(NC(=O)NC2CCN(CCCCCNC(=O)/C=C/c3ccc(Cl)c(Cl)c3)C2)c(C)c1 (configuration not stated)	48%	23%	1	99% (active)	inactive	inactive	inactive	inactive
CCCc1cc(N2CCC(c3ccccc3)(N3CCCCC3)CC2)nc(Nc2ccc(OC)cc2)n1	28%	13%	1	81% (active)	inactive	inactive	inactive	inactive
CN1CCC[C@H]1COc1ccc(CN2CC[C@H](NC(=O)c3ccc(Cl)c(Cl)c3)C2)c2ccccc12	98% (active)	47%	-3	101% (active)	inactive	inactive	inactive	inactive
CCCc1cc(C(C)=O)ccc1OCCCON1C(N)=NC(N)=NC1(C)C	96% (active)	61% (active)	4	96% (active)	inactive	inactive	inactive	inactive
Cc1nc2ccc(NC(=O)Nc3ccnc4ccc(C(F)(F)F)cc34)cc2o1	24%	20%	-7	89% (active)	inactive	inactive	inactive	inactive
Cc1cc2ccccc2c(CON2C(N)=NC(N)=NC2(C)C)c1C	31%	65% (active)	-3	93% (active)	inactive	inactive	inactive	inactive
O=C(/C=C/c1ccc(Cl)c(Cl)c1)NCCCCN1CCC(c2c[nH]c3ccccc23)CC1	11%	57% (active)	-2	91% (active)	inactive	inactive	inactive	inactive
O=C(NCc1ccccc1)C1Cc2c([nH]c3ccc(Br)cc23)C2(CCN(Cc3ccccc3)CC2)N1 (configuration not stated)	70% (active)	15%	1	98% (active)	inactive	inactive	inactive	inactive
Oc1ccc2[nH]c(-c3cccs3)nc2c1CN1CCC(N2CCCC2)CC1	13%	6%	-3	100% (active)	inactive	inactive	inactive	inactive

Structure (SMILES)	growth inhibition [1]	inhibition [2]	inhibition [3] [%]	growth inhibition [4]	outcome [5]	outcome [6]	outcome [7]	outcome [8]
CCOC(=O)c1ccc(OCCCCCCOc2ccc(Br)cc2)cc1	-2%	12%	-4	98% (active)	inactive	inactive	inactive	inactive
COc1ccc(NC(=O)[C@H](Cc2ccccc2)Nc2cc(C)nc(NCCc3ccc(F)cc3)n2)cc1	82% (active)	17%	-3	101% (active)	inactive	inactive	inactive	inactive
O=C(Nc1cccc(-c2cc(-c3c(Cl)cccc3Cl)no2)c1)c1cnc2ccccc2c1	34%	-6%	-3	87% (active)	inactive	inactive	inactive	inactive
O=C(/C=C/c1ccccc1O)NCCCCCN1CCC(c2c[nH]c3ccccc23)CC1	1%	7%	-5	95% (active)	inactive	inactive	inactive	inactive
O=C(Nc1cccc(F)c1)N[C@H]1CCN(CCCCCNC(=O)[C@@H]2C[C@H]2c2ccc(Cl)c(Cl)c2)C1	1%	41%	-1	90% (active)	inactive	inactive	inactive	inactive
CC(C)=CC1C(C(=O)n2c(N)nc3ccccc32)C1(C)C (configuration not stated)	3%	16%	-6	99% (active)	inactive	inactive	inactive	inactive
NC(=O)c1ccsc1NC(=O)CNC(c1ccccc1)c1ccccc1	37%	8%	3	88% (active)	inactive	inactive	inactive	inactive
O=C(CC1SC(N2N=C(c3cccs3)CC2c2ccccc2)=NC1=O)Nc1ccccc1F (configuration not stated)	76% (active)	9%	-2	87% (active)	inactive	inactive	inactive	inactive
CCOc1cc(Br)c(C(C)NC(=O)c2ccccc2)cc1OCC (configuration not stated)	10%	-2%	5	92% (active)	inactive	inactive	inactive	inactive
COc1ccc(F)cc1-c1ccccc1CNC(=O)CN(C)S(=O)(=O)c1cc(C)cc(Cl)c1C	73% (active)	-3%	-2	92% (active)	inactive	inactive	inactive	inactive
COc1cccc2cc(C(=O)N[C@@H](CC(C)C)C(=O)NC3CC[C@@H](C)N(C(=O)Nc4ccncc4)CC3=O)oc12 (some centres not stated)	90% (active)	7%	-7	95% (active)	inactive	inactive	inactive	inactive
Cc1nc(N/C=C/c2ccc(O)cc2)cc(N2CCCC2)n1	54% (active)	-11%	-2	93% (active)	inactive	inactive	inactive	inactive
OC(CNc1ccnc(Nc2ccc(Cl)cc2)n1)c1ccccc1C(F)(F)F (configuration not stated)	28%	22%	0	98% (active)	inactive	inactive	inactive	inactive
CC(=O)c1ccc(O)c(CC(O)CO)c1 (configuration not stated)	-1%	3%	4	100% (active)	inactive	inactive	inactive	inactive
O=C(NCCCCN1CCC(c2ccc3c(c2OCCN2CCCC2)CCCC3)CC1)c1ccc(-c2ccc(C(F)(F)F)cc2)cc1	81% (active)	25%	-6	100% (active)	inactive	inactive	inactive	inactive
CCN(CC)CCN(Cc1ccc(-c2ccc(C(F)(F)F)cc2)cc1)C(=O)Cn1cc(Cc2cnn(C)c2)c(=O)n2nc(-c3ccccc3)cc12	74% (active)	18%	-2	100% (active)	inactive	inactive	inactive	inactive
COc1ccccc1-c1ccc(CNC(=O)C(CN2CCN(C)CC2)c2ccccc2)cc1 (configuration not stated)	4%	3%	2	90% (active)	inactive	inactive	inactive	inactive
Cc1cccc2[nH]c(-c3ccc(-c4ccc(NC(=O)Nc5ccc(Cl)c(Cl)c5)cc4)cc3)nc12	100% (active)	37%	0	101% (active)	inactive	inactive	inactive	inactive
COc1ccc(Nc2nccc(N3CCC(NC(=O)C(C)c4ccc(Cl)cc4)C3)n2)cc1 (configuration not stated)	97% (active)	35%	-4	85% (active)	inactive	inactive	inactive	inactive
